For 24 compounds, Potency and outcome results are on record in PubChem BioAssay (Tox21).

Experiment [1] is described as follows: qHTS assay to identify small molecule antagonists of the thyroid receptor (TR) signaling pathway (AID 743065). Also: series mostly up to about 70 µM; nearly all actives have a fitted effect of over 55% in size. Summed up:
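GH3.TRE-Luc rat pituitary cells carrying two TR response elements driving luciferase were plated for 4 h, given compound plus 1 nM T3 (final), and incubated 23.5 h at 37 C. ONE-Glo luminescence measured reporter inhibition; CellTiter-Fluor fluorescence tracked cytotoxicity.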
(qHTS replaces the single test concentration by a dilution series.)

The subject of experiment [2] is thyroid hormone receptor (rat, GH3 cells). As to the kind of experiment: qHTS assay to identify small molecule agonists of the thyroid receptor (TR) signaling pathway (AID 743066; calls by dose curve).
Experiment [3] addresses Estrogen receptor (Homo sapiens) (UniProt P03372). As to the kind of experiment: qHTS assay to identify small molecule antagonists of the estrogen receptor alpha (ER-alpha) signaling pathway (AID 743069; active = well fitted curve in the direction sought with a large enough effect in the signal ratio in the repeat runs, not every such curve was filed as active; the % refers to the signal ratio). Summed up:
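HEK293 cells stably carrying an ER-alpha-UAS-bla beta-lactamase reporter were pre-cultured overnight in 2% charcoal-stripped FBS medium. Test compounds in DMSO were added together with 17beta-estradiol for 18 hr at 37C. Read-out was fluorescence after 2 hr with LiveBLAzer B/G FRET substrate at room temperature.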

A short description of experiment [4]: qHTS assay to identify small molecule antagonists of the estrogen receptor alpha (ER-alpha) signaling pathway - cell viability counter screen (AID 743074; calls by dose curve; also: nearly all actives have a fitted effect of over 45% in size).
The target of experiment [5] is Estrogen receptor (Homo sapiens) (UniProt P03372). As to the kind of experiment: qHTS assay to identify small molecule agonists of the estrogen receptor alpha (ER-alpha) signaling pathway (AID 743075; calls by dose curve).
Chain of Estrogen receptor (Homo sapiens) (P03372 whole entry, looked up): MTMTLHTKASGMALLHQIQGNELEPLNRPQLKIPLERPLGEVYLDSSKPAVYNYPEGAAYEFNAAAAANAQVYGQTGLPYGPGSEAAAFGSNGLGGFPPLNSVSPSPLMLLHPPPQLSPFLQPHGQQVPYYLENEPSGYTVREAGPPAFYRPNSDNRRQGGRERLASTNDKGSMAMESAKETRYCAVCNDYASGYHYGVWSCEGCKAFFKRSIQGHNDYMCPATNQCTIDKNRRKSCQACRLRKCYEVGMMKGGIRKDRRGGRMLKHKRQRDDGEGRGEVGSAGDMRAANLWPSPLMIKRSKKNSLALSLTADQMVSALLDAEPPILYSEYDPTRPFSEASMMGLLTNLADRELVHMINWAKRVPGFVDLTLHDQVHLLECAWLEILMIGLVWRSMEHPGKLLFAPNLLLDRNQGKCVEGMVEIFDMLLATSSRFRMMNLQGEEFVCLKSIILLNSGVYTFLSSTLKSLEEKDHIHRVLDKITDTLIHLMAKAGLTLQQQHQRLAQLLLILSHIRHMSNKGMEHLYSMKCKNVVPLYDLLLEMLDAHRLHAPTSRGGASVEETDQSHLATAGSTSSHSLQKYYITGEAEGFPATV
Experiment [6] shares this target. As to the kind of experiment: qHTS assay to identify small molecule agonists of the estrogen receptor alpha (ER-alpha) signaling pathway using the BG1 cell line (AID 743079). Also: nearly all actives have a fitted effect of over 20% in size. Also: potency is read from the fitted curve at half-maximal effect.
Experiment [7] in a line: qHTS assay to identify small molecule antagonists of the estrogen receptor alpha (ER-alpha) signaling pathway using the BG1 cell line (AID 743080; calls by dose curve;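 also: BG1 cells stimulated with 17beta-estradiol alongside compound; series mostly up to about 70 µM; nearly all actives have a fitted effect of over 25% in size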). Summed up: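 After 5 days in phenol-red-free 10% charcoal-stripped FBS medium, BG1-Luc-4E2 cells were seeded, left 24 h at 37 C, co-treated with compounds and 17beta-estradiol for 21.5 h, then assayed for viability and luciferase.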

Experiment [8] can be described thus: qHTS assay to identify small molecule antagonists of the estrogen receptor alpha (ER-alpha) signaling pathway using the BG1 cell line - cell viability counter screen (AID 743081).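 Also: compound given together with 17beta-estradiol as the ER stimulus; series mostly up to about 70 µM; nearly all actives have a fitted effect of over 45% in size.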
The target of a further experiment is Aromatase (Homo sapiens) (UniProt P11511). As to the kind of experiment: qHTS assay to identify aromatase inhibitors (AID 743083). Also: series mostly up to about 70 µM; nearly all actives have a fitted effect of over 55% in size.
Chain of Aromatase (Homo sapiens) (P11511 whole entry, looked up): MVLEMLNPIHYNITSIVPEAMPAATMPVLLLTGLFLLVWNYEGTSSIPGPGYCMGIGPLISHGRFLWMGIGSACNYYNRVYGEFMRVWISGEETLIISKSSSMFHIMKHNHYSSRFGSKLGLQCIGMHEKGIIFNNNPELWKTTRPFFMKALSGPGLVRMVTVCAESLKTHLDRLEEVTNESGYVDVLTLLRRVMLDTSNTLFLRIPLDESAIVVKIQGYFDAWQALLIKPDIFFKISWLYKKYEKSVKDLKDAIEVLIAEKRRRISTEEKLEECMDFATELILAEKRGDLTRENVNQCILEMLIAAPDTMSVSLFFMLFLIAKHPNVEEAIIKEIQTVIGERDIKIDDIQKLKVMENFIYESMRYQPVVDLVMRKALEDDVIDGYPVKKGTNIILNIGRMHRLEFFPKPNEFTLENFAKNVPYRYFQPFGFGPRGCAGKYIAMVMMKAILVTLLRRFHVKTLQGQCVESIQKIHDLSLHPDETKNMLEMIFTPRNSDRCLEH
Experiment [9] can be described thus: qHTS assay to identify aromatase inhibitors - cell viability counter screen (AID 743084).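 Also: cells stimulated with testosterone during compound exposure; nearly all actives have a fitted effect of over 55% in size.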

Records with an inconclusive call do not appear. A structure can be active in one record and inactive in another. Calls of active or inactive are those of the source. Unless noted, calls follow the shape of the dose curve; as a rule, active = well fitted curve in the direction sought with a large enough effect in the repeat runs; inconclusive = weak or mixed curves; inactive = no such curve, though single readings can be large; an effect the other way counts as inactive or inconclusive.

Regarding `O=C1c2ccccc2C(=O)N1CO`, the Potency entry in [1], in [2], in experiment [4], in [5], in experiment [6] and in [7] was “inactive” each time. The Potency entry with Aromatase (Homo sapiens) is “inactive”. The call in experiment [3], in experiment [8] and in [9] was inactive.
With `CCCCCCCCCCCCCCBr`, the Potency result in [1], in [2], in experiment [4], in [5], in [6] and in [7] was “inactive” throughout. Besides, the Potency result with Aromatase (Homo sapiens) was “inactive”. The result in experiment [3], in [8] and in experiment [9] was inactive.
On to `O=C(O)COc1ccc2ccccc2c1`, for which the Potency result in [1], in [2], in experiment [4], in [5], in experiment [6] and in experiment [7] was “inactive” each time. In the experiment with Aromatase (Homo sapiens), the Potency result is “inactive”. In addition, the compound was classed as inactive in [3], in [8] and in experiment [9].
For `N=C(N)S(=O)O`, the Potency result in [1], in experiment [2], in experiment [4], in experiment [5], in experiment [6] and in [7] was “inactive” each time. In the experiment with Aromatase (Homo sapiens), the Potency entry is “inactive”. Further, the call in [3], in [8] and in experiment [9] was inactive.
With `CC(C)C[P+](C)(CC(C)C)CC(C)C`, the Potency entry in experiment [1], in [2], in experiment [4], in [5], in experiment [6] and in [7] was “inactive” each time. The Potency result in the experiment with Aromatase (Homo sapiens) was “inactive”. Moreover, the outcome in experiment [3], in [8] and in experiment [9] was inactive.
For the compound `CCCC(=O)CC`, the Potency entry (in experiment [1]; in experiment [2]; in [4]; in experiment [5]; in experiment [7]; in the experiment with Aromatase (Homo sapiens)) was “inactive” in each case. Besides, the outcome in experiment [3], in experiment [8] and in experiment [9] was inactive. The Potency in experiment [6] was 28.1 µM (active).
On to `O=P(O)(O)C(O)(Cc1cccnc1)P(=O)(O)O`, for which the Potency result in experiment [1], in [2], in experiment [4], in experiment [5], in experiment [6] and in experiment [7] was “inactive” throughout. Moreover, the Potency entry with Aromatase (Homo sapiens) is “inactive”. The result in experiment [3], in [8] and in experiment [9] was inactive.
As to `C[Si](C)(C)O[Si](O)(O)O`, the Potency entry in [1], in [2], in experiment [4], in [5], in experiment [6] and in [7] was “inactive” throughout. In the experiment with Aromatase (Homo sapiens), the Potency entry was “inactive”. The compound was called inactive in experiment [3], in experiment [8] and in experiment [9].
Consider `O=C(O)Cc1ccccc1Oc1ccc(Cl)cc1Cl`, for which the Potency result in [1], in [2], in experiment [4], in [5], in experiment [6] and in [7] was “inactive” in each case. Further, the Potency result with Aromatase (Homo sapiens) was “inactive”. Moreover, the outcome in [3], in experiment [8] and in experiment [9] was inactive.
On to `O=C(OOC(=O)c1ccccc1)c1ccccc1`, for which the Potency result in [1], in [2], in experiment [4], in experiment [5], in experiment [6] and in experiment [7] was “inactive” each time. For the same compound, the Potency result in the experiment with Aromatase (Homo sapiens) was “inactive”. Further, the compound was called inactive in experiment [3], in experiment [8] and in experiment [9].
Turning to `C[C@@H]1NC(=O)[C@@H](N)CNC(=O)[C@H](C2CCNC(N)=N2)NC(=O)/C(=C/NC(N)=O)NC(=O)[C@H](CNC(=O)C[C@@H](N)CCCN)NC1=O` (stereo not given in full), the Potency result (in experiment [1]; in experiment [2]; in experiment [4]; in [5]; in [7]; in the experiment with Aromatase (Homo sapiens)) was “inactive” each time. In addition, the compound was called inactive in experiment [3], in experiment [8] and in experiment [9]. The Potency in experiment [6] is 29.8 µM (active) and inactive.
For the compound `C=CCn1cc[n+](C)c1`, the Potency result in experiment [1], in [2], in experiment [4], in experiment [5], in experiment [6] and in experiment [7] was “inactive” throughout. Moreover, the Potency entry in the experiment with Aromatase (Homo sapiens) is “inactive”. Further, the compound was called inactive in experiment [3], in experiment [8] and in experiment [9].
Consider `C[C@@H](CN1CC(=O)NC(=O)C1)N1CC(=O)NC(=O)C1`, for which the Potency entry in [1], in experiment [2], in experiment [4], in experiment [5], in experiment [6] and in experiment [7] was “inactive” throughout. Also, in the experiment with Aromatase (Homo sapiens), the Potency entry is “inactive”. Besides, the call in experiment [3], in experiment [8] and in [9] was inactive.
Consider `CCCCCCCC(=O)N(C)C`, for which the Potency entry in experiment [1], in [2], in experiment [4], in experiment [5], in experiment [6] and in experiment [7] was “inactive” throughout. Besides, the Potency result in the experiment with Aromatase (Homo sapiens) was “inactive”. For the same compound, the result in experiment [3], in experiment [8] and in [9] was inactive.
`CN1CCN(C(=O)C2CCCCC2)CC1`: the Potency result in [1], in [2], in experiment [4], in experiment [5], in [6] and in experiment [7] was “inactive” throughout. Moreover, in the experiment with Aromatase (Homo sapiens), the Potency result was “inactive”. The outcome in experiment [8] and in [9] was inactive.
For the compound `CC1=C(O)C(=O)CO1`, the Potency entry in experiment [1], in experiment [2], in [4], in [5], in [6] and in experiment [7] was “inactive” each time. Moreover, the Potency result with Aromatase (Homo sapiens) was “inactive”. The call in experiment [3], in [8] and in experiment [9] was inactive.
As for `CCCCCCCCCCCCCCCC(=O)OC`, the Potency result in experiment [1], in experiment [2], in [4], in experiment [5], in experiment [6] and in experiment [7] was “inactive” in each case. The Potency entry in the experiment with Aromatase (Homo sapiens) is “inactive”. Besides, the compound was called inactive in [8] and in experiment [9].
For `O=C(CCBr)N1CCN(C(=O)CCBr)CC1`, the Potency result in experiment [1], in experiment [2], in [4], in experiment [5], in experiment [6] and in [7] was “inactive” in each case. Further, in the experiment with Aromatase (Homo sapiens), the Potency entry was “inactive”. For the same compound, the call in experiment [8] and in experiment [9] was inactive.
With `Cc1cccc(N)n1`, the Potency entry in [1], in experiment [2], in experiment [4], in experiment [5], in experiment [6] and in [7] was “inactive” throughout. In addition, in the experiment with Aromatase (Homo sapiens), the Potency entry was “inactive”. For the same compound, the compound was classed as inactive in experiment [3], in experiment [8] and in experiment [9].
For the compound `Cc1ccc(OC(=O)CC(C)C)cc1`, the Potency result in experiment [1], in experiment [2], in experiment [4], in [5], in experiment [6] and in experiment [7] was “inactive” in each case. For the same compound, the Potency result with Aromatase (Homo sapiens) was “inactive”. The compound was called inactive in experiment [3], in [8] and in experiment [9].
For the compound `O=Cc1ccc(C(=O)O)cc1`, the Potency entry in [1], in experiment [2], in [4], in [5], in experiment [6] and in experiment [7] was “inactive” throughout. In addition, the Potency result in the experiment with Aromatase (Homo sapiens) was “inactive”. In addition, the result in [8] and in experiment [9] was inactive.
As to `CC(=O)Nc1ccc(OCCOCCOc2ccc(NC(C)=O)cc2)cc1`, the Potency result in experiment [1], in experiment [2], in experiment [4], in experiment [5], in experiment [6] and in experiment [7] was “inactive” each time. In addition, the Potency result with Aromatase (Homo sapiens) is “inactive”. The compound was called inactive in experiment [3], in experiment [8] and in experiment [9].
For `CCCCN(CCCC)CCCCCCN(CCCC)CCCC`, the Potency result in [1], in [2], in [4], in experiment [5], in [6] and in experiment [7] was “inactive” throughout. For the same compound, the Potency entry with Aromatase (Homo sapiens) is “inactive”. Besides, the outcome in experiment [3], in experiment [8] and in [9] was inactive.
Consider `CN(C)c1cc(NC(=O)CNC(C)(C)C)c(O)c2c1C[C@H]1C[C@H]3[C@H](N(C)C)C(=O)C(C(N)=O)=C(O)[C@@]3(O)C(=O)C1=C2O`, for which the Potency result in experiment [1], in experiment [2], in [4], in experiment [5], in experiment [6] and in experiment [7] was “inactive” in each case. Also, the Potency entry in the experiment with Aromatase (Homo sapiens) is “inactive”. Also, the call in experiment [8] and in experiment [9] was inactive.
